Shiga toxin inh – A qHTS for Small Molecule Inhibitors of Shiga Toxin | Vero cells, Shiga toxin protein synthesis inhibition reporter | inhibition, % at 38.7 µM | 9.2% of 290,000 active; in the data active = inhibition mostly above about 28%, no sharp cut-off; inactive = mostly below about 43%; note: 0% is about no effect
Pf growth 96h – Primary qHTS for delayed death inhibitors of the malarial parasite plastid, 96 hour incubation | AID 504834, 2011 | P. falciparum luciferase reporter growth, 96 h | 6.9% of 320,000 active | Potency, µM (doses to about 28.7 µM), without a hit: at the highest dose activity change, negative = inhibition, most hits filed as inhibitors; note: potency is the fitted concentration of half-maximal effect; % is set by controls: 0 for no effect and ±100 for the full control effect
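Compounds incubated with erythrocytes infected by luciferase-expressing P. falciparum (2% hematocrit, 0.05% parasitemia final) for 96 hours, 37 C in 5% CO2. Growth inhibition scored as decreased luciferase luminescence.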
NS1 function inh – qHTS Assay for Inhibitors of Influenza NS1 Protein Function | Potency, µM (highest dose often 46.1 µM), inactives show at the top dose activity, positive = more growth | 0.4% of 270,000 active | AID 2326, 2010; calls by dose curve; note: potency is the fitted concentration of half-maximal effect; actives are rising curves; nearly all actives have a fitted effect of over 50% in size
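Compounds were scored for reversing the slow growth caused by influenza A NS1 in S. cerevisiae, measured by optical density at 600 nm. Assay medium contained 2% galactose at pH 6.0; NS1-free yeast of the same strain were the positive control.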
SARS PLpro yeast – qHTS of Yeast-based Assay for SARS-CoV PLP. S. cerevisiae expressing SARS-CoV PLpro, growth rescue. 0.19% of 330,000 active. AID 485353, 2010. Potency, µM (doses to about 32.9 µM), inactives show at the highest dose activity, positive = growth rescue, usual class: activators; calls by dose curve; note: potency is the fitted concentration of half-maximal effect; 0% is about no effect; nearly all actives have a fitted effect of over 55% in size
Pf growth 48h – Primary qHTS for delayed death inhibitors of the malarial parasite plastid, 48 hour incubation; P. falciparum luciferase growth in erythrocytes, 48 h; Potency, µM (doses to about 28.7 µM), for the others: at the top dose activity change, negative = inhibition, hits mostly inhibitors; 5.9% of 310,000 active; note: potency is the fitted concentration of half-maximal effect; % is set by controls: 0 for no effect and ±100 for the full control effect
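Cell-based growth assay: transgenic P. falciparum expressing firefly luciferase, cultured in red cells within RPMI 1640 containing 0.5% w/v Albumax, 24 mM bicarbonate and gentamycin. A drop in luciferase activity indicates inhibition.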
CHX counter – Cycloheximide Counterscreen for Small Molecule Inhibitors of Shiga Toxin. cell reporter, cycloheximide protein synthesis inhibition counterscreen. max response, %. 12% of 300,000 active. AID 2314, 2010; in the data active = max response mostly above about 13%, no sharp cut-off; inactive = mostly below about 14%; note: read at 38.3 µM for the half of the compounds with a filed dose; 0% is about no effect
Starred values were filed as active, the others as inactive; [ ] = another dose, or the depositor's remark. An excerpt weighted towards active compounds, which were near 21% of everything screened. Unless noted, calls come from the whole dose curve; as a rule, active = well fitted inhibition curve with a large enough effect; inconclusive = small, poorly fitted or top-dose-only effect, or another doubt; inactive = no such curve, though single readings can be large or run the other way.

For COCCNC(=O)c1cccc(OC2CCN(Cc3ccccc3C)CC2)c1 the results were Shiga toxin inh -6.1, Pf growth 96h 1.47µM*, NS1 function inh 17.7%, SARS PLpro yeast 1.6%, Pf growth 48h -4.1% and CHX counter 1.9.
O=C(CSc1nnc(COc2ccccc2)n1Cc1ccco1)c1ccc(F)cc1 was read as Shiga toxin inh 26.3, Pf growth 96h 13.1µM*, NS1 function inh -10.4%, SARS PLpro yeast -3.6%, Pf growth 48h 11.7µM* and CHX counter 36.5*.
`CCOc1ccc(NC(=O)CSc2nc3ccccc3c(=O)n2CCCC(=O)NCC2CCCO2)cc1` (stereo not given) gave Shiga toxin inh -3.4, Pf growth 96h -18.6%, NS1 function inh -4.8%, SARS PLpro yeast 0.7%, Pf growth 48h -7.9% and CHX counter -2.6.
`CCOc1ccccc1NC(=O)N1CCCC1C(=O)Nc1ccc(NC(C)=O)cc1` (stereo not given) gave Shiga toxin inh -13.3, Pf growth 96h -9.7%[5.75 µM], NS1 function inh -3.5%, SARS PLpro yeast 1.5%, Pf growth 48h 3.0% and CHX counter -3.1.
For CCOC(=O)N1CCN(C(=O)CN(Cc2ccccc2)S(C)(=O)=O)CC1 the results were Shiga toxin inh 10.6, Pf growth 96h 244.4%, NS1 function inh 0.6%, SARS PLpro yeast 1.1%, Pf growth 48h -5.9% and CHX counter -1.8.
Screening Cn1c(CN2CCCC2)nc2cc(NC(=O)Nc3ccccc3)ccc21 returned Shiga toxin inh 43.8, NS1 function inh 3.3%, SARS PLpro yeast 9.5%, Pf growth 48h 12.1% and CHX counter 17.7*.
O=C(Cc1ccccc1F)Nc1ccc(SC(F)F)cc1 was read as Shiga toxin inh 56.7*, Pf growth 96h 54.5%, NS1 function inh 8.2%, SARS PLpro yeast -4.5%, Pf growth 48h 185.0% and CHX counter 90.7*.
CC(=O)Nc1ccc(S(=O)(=O)NCC(=O)NCCCc2ccccc2)cc1 was read as Shiga toxin inh 1.9, Pf growth 96h inconclusive, NS1 function inh 8.8%, SARS PLpro yeast 11.6%, Pf growth 48h inconclusive and CHX counter -4.0.
CCOc1ccc(N(CC(=O)Nc2cccnc2)S(=O)(=O)c2ccc(C)cc2)cc1 was read as Pf growth 96h 2.1%, SARS PLpro yeast -6.5% and Pf growth 48h 13.1µM*.
CSCCC(NC(=O)c1ccccc1Cl)C(=O)N1CC(C)OC(C)C1 (stereo not given) was read as Pf growth 96h -22.4%, SARS PLpro yeast -6.9% and Pf growth 48h inconclusive.
O=C(CCN1CCOCC1)NNC(=O)Nc1cccc(C(F)(F)F)c1 was read as Shiga toxin inh -10.0, Pf growth 96h 10.4µM*, NS1 function inh -0.8%, SARS PLpro yeast 3.4%, Pf growth 48h 5.1% and CHX counter 0.4.
O=C(N/C(=C/c1cccc([N+](=O)[O-])c1)C(=O)N1CCOCC1)c1ccc(Br)cc1 was read as Shiga toxin inh -2.4, Pf growth 96h -29.2%, NS1 function inh 17.3%, SARS PLpro yeast 1.7%, Pf growth 48h inconclusive and CHX counter 4.1.
`COc1cccc(OC)c1C(=O)Nc1ccc(NC(=O)c2ccco2)cc1` gave Shiga toxin inh 16.2, Pf growth 96h inconclusive, NS1 function inh 1.9%, SARS PLpro yeast -1.9%, Pf growth 48h 29.2% and CHX counter -4.4.
For CC(=O)Nc1ccc(S(=O)(=O)Nc2nnc(C(C)C)s2)cc1 the results were Shiga toxin inh -4.5, NS1 function inh -0.6%, SARS PLpro yeast 0.4%, Pf growth 48h 17.9% and CHX counter -2.5.
CCOc1ccc2nc(N3CCC(C(=O)Nc4nnc(CC)s4)CC3)sc2c1 was read as Shiga toxin inh 166.6*, Pf growth 96h -17.6%, NS1 function inh 2.3%, SARS PLpro yeast -0.8%, Pf growth 48h 4.8% and CHX counter 81.4*.
`Oc1[nH]c2ccccc2c1N=Nc1ccc(C(F)(F)F)cn1` gave Shiga toxin inh 17.4, Pf growth 96h 112.6%, NS1 function inh -0.8%, SARS PLpro yeast -4.4%, Pf growth 48h 68.8% and CHX counter 17.6*.
`CC(C(=O)Nc1ccccc1-c1ccccc1)N1CCN(C(=O)c2ccco2)CC1` (stereo not given) gave NS1 function inh -16.7%.
`CCCOC1CCCN(C(=O)c2ccc(OC)c(OC3CCN(C(C)C)CC3)c2)C1` (stereo not given) gave Shiga toxin inh 20.4, Pf growth 96h 25.7%, NS1 function inh -13.1%, SARS PLpro yeast 4.7%, Pf growth 48h 29.1% and CHX counter 19.0*.
Cc1ccc(NC(=O)NCc2ccccn2)cc1 was read as Shiga toxin inh 74.7*, Pf growth 96h inconclusive, NS1 function inh 6.6%, SARS PLpro yeast 11.9%, Pf growth 48h 93.6% and CHX counter 34.6*.
Screening Cc1ccc(S(=O)(=O)NCCC(=O)OCC(=O)N2CCCC2=O)cc1C returned Pf growth 96h 40.6%, SARS PLpro yeast 0.0% and Pf growth 48h -8.3%.
For Cc1ccc2cc(C#N)c(N3CCCN(C(=O)c4cnccn4)CC3)nc2c1 the results were Shiga toxin inh 25.4, Pf growth 96h inconclusive, NS1 function inh -0.4%, SARS PLpro yeast 2.6%, Pf growth 48h -33.6% and CHX counter -7.7.
`Cc1cccc(C2c3[nH]c4ccccc4c3CCN2C(=O)c2ccc(=O)[nH]c2)n1` (stereo not given) gave Shiga toxin inh -3.5, Pf growth 96h -13.1%, NS1 function inh -9.9%, SARS PLpro yeast -0.5%, Pf growth 48h inconclusive and CHX counter -0.7.
Screening O=C(CN1C(=O)NC2(CCCC2)C1=O)OCCOc1ccccc1Cl returned Pf growth 96h 32.4%, SARS PLpro yeast -6.7% and Pf growth 48h 21.3%.
Cc1cc(C)c2c(N)c(C(=O)c3ccc(Cl)cc3Cl)sc2n1 was read as Shiga toxin inh -16.7, Pf growth 96h 35.0%, NS1 function inh 24.3%, SARS PLpro yeast 1.8%, Pf growth 48h 13.1µM* and CHX counter 6.9.
Cc1nc2c(cc1N)nc(C)n2Cc1ccccc1 was read as Shiga toxin inh -4.2, Pf growth 96h 2.62µM*, NS1 function inh 0.4%, SARS PLpro yeast -3.9%, Pf growth 48h -2.1% and CHX counter 1.8.
CC(C)N(CCc1ccncc1)C(=O)Nc1ccc(Cl)c(Cl)c1 was read as Shiga toxin inh -4.1, Pf growth 96h inconclusive, NS1 function inh -192.7%, SARS PLpro yeast -26.2% and CHX counter -3.1.
